# PubChem BioAssay AID1220 (Sanford-Burnham Center for Chemical Genomics, 2008)
# Hit rate of the full screen: of about 190,000 compounds, about 1,300 (0.68%) were called active. What follows is part of a selection rich in actives, with near analogues and random picks from the rest. A number with no mark means an inactive call. No stated cut-off is given here; in the data, active means inhibition above about 50%; inactive means the rest.
# Target: Mannose-6-phosphate isomerase (Homo sapiens) (UniProt P34949)
# Assay: MPI inhibition at elevated mannose 6-phosphate – biochemical, fluorescence intensity, high mannose 6-phosphate, primary screen (AID 1220)
# Details: recombinant PMI enzyme, coupled fluorescence intensity; at 20 µM; hits give high values
# Mannose-6-phosphate isomerase (Homo sapiens), sequence (P34949 whole entry, looked up): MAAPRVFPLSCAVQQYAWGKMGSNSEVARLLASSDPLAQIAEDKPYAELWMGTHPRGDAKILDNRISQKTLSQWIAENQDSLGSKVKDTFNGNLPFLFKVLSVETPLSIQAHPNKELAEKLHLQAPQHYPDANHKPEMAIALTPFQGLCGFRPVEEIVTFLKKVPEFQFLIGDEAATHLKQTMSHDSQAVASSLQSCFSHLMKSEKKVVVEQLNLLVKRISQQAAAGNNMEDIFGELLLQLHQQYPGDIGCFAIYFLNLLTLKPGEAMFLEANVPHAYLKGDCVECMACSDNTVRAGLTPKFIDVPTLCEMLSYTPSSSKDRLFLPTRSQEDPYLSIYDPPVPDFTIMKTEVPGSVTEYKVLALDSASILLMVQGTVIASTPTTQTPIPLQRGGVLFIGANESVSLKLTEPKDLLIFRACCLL
row,SMILES,inhibition
1,O=C(Nc1nc2ccc(F)cc2s1)C1CCN(S(=O)(=O)c2cc([N+](=O)[O-])ccc2Cl)CC1,13.7%
2,Cc1cc(/C=C(\C#N)C(=O)NC2CCCCCC2)c(C)[nH]1,1.5%
3,CCOC(=O)c1c(-c2ccc(C)o2)csc1N,51.6% (active)
4,COc1ccc(C(=O)Oc2c(CN3CCOCC3)cc(Cl)c3cccnc23)cc1,22.5%
5,CC1(C)CC(=O)C(N=Nc2cc(Cl)c(Cl)c(Cl)c2)=C(O)C1,-3.4%
6,COc1ccc(C2=NN(c3nc(C)cc(C)n3)C(=O)C2)cc1,51.6% (active)
7,COC(=O)c1ccc(CSc2ccc3nnc(-c4cccnc4)n3n2)o1,0.3%
8,CN(C)CC/C=C1\c2ccccc2Sc2ccc(Cl)cc21,-12.5%
9,CCN(Cc1cc(=O)n2ccsc2n1)c1cccc2ccccc12,67.3% (active)
10,Cc1cccc(C)c1N=Cc1c(C(F)(F)F)[nH][nH]c1=O,0.2%
11,Cc1cccc(-c2nc(CS(=O)CC(=O)N3CCCCC3)c(C)o2)c1 (stereo unspecified),5.1%
12,O=C(OC1CCN(c2ncc(C(F)(F)F)cc2Cl)CC1)c1ccccc1,11.4%
13,CC(C)(C)/C(COc1ccccc1[N+](=O)[O-])=N/O,5.7%
14,c1cc(Nc2cccc3nccnc23)c2nccnc2c1,54.4% (active)
15,Cc1ccc(C(=O)NNC(=O)c2cccc(S(=O)(=O)N3CCN(c4ccccc4)CC3)c2)cc1,5.6%
16,CCCCNC(=O)c1onc(CSc2ccccc2F)c1C(=O)O,-0.1%
17,COCCN1CCCC(CNCc2cn(C)nc2-c2ccc(Oc3ccccc3)cc2)C1 (stereo unspecified),10.6%
18,CC(C)COc1ccc(S(=O)(=O)n2cc(F)c(=O)[nH]c2=O)cc1,50.5% (active)
19,CCOc1cc(-c2noc(CCCC(N)=O)n2)cc(Br)c1OC,15.3%
20,Cc1ccccc1NC(=O)C1CCCN(S(=O)(=O)c2c(C)noc2C)C1 (stereo unspecified),-2.1%
21,Oc1ccc(COCc2ccccc2)c2cccnc12,46.2%
22,O=C(c1sc2ccccc2c1Cl)N(Cc1ccccc1Cl)C1CCS(=O)(=O)C1 (stereo unspecified),1.4%

row,SMILES,inhibition
1,Fc1ccc(NC(=S)Nc2cccc3cnccc23)cc1,-10.5%
2,COc1cccc(=O)c2c(C)n(-c3ccc(C(=O)O)cc3)c(C)c12,-16.3%
3,COc1ccc(CC(=O)NC(=S)Nc2ccc(S(N)(=O)=O)cc2)cc1,-5.8%
4,O=C(Oc1cccc(O)c1)C1CCCCC1,13%
5,Oc1c(Cl)cccc1C=Nc1cc(C(F)(F)F)ccc1N1CCCC1,7.1%
6,O=S(=O)(/N=C/c1c(O)ccc2ccccc12)c1cccs1,27.7%
7,Cc1ccc(/C=C/C(=O)Nc2ccc(N(C)C)cc2)o1,27.9%
8,CCOC(=O)/C(C(=O)Nc1ccc(Br)cc1)=C1/NC(C)(C)Cc2ccccc21,3.4%
9,O=C(NCCN1CCCCC1)c1cc(OCC(F)(F)F)ccc1OCC(F)(F)F,7.9%
10,COc1ccc(C(NC(C)=O)c2cc(Cl)c3cccnc3c2O)cc1OC (stereo unspecified),55.7% (active)
11,O=C(/C=C/c1ccc(Br)o1)NCCCN1CCOCC1,-2.7%
12,O=C1CC(=O)N(CCNc2ncc(C(F)(F)F)cc2Cl)C(=O)N1,2.4%
13,CCOC(=O)N1CCC(NC(=O)C2CCCN(c3nc4ccccc4o3)C2)CC1 (stereo unspecified),3.2%
14,O=C(Nc1cccc2nsnc12)c1ccc(-c2cccc(Cl)c2)o1,50.2% (active)
15,COc1ccc(/C=C2/CCc3ccccc3C2=O)cc1OC,29.2%
16,O=C1CC(=O)C(n2cncn2)C(c2ccc(Cl)cc2Cl)C1 (stereo unspecified),14.4%
17,O=C(c1noc2c1CCCC2)N1CCN(c2ccccc2)CC1,3.6%
18,CCOc1ccc(NC(=S)N(CCN2CCOCC2)Cc2cc3cc4c(cc3[nH]c2=O)OCCO4)cc1,24.8%
19,CCC1CCCCN1CCNC(=O)C1CCN(S(=O)(=O)c2c(C)noc2C)CC1 (stereo unspecified),1.5%
20,COc1ccc(NC(=O)Cn2cc(S(=O)(=O)Cc3ccccc3)c3ccccc32)c(OC)c1,16.9%
21,COc1ccc(CCN(Cc2cc3cc(C)cc(C)c3nc2Cl)C(=O)C2CC2)cc1,15.7%
22,Cc1ccc2nc(SCC(=O)Nc3cccc(S(=O)(=O)N(C)C)c3)[nH]c2c1,10.5%

row,SMILES,inhibition
1,COC(=O)C/C=C/[C@@H](C)[C@@H](/C=N/OCC[C@@H]1C=C[C@H](OC(C)=O)[C@@H](COC(C)=O)O1)NS(=O)(=O)c1ccc(C)cc1,-6.1%
2,CCc1ccc(NC(=S)Nc2cccc3cnccc23)cc1,51.5% (active)
3,COC(=O)COc1ccc(/C=C2/NC(=O)N(CC(=O)OC)C2=O)cc1,1.1%
4,O=C(c1ccccc1)N1CCOC12CCN(c1ncc(C(F)(F)F)cc1Cl)CC2,2.1%
5,Cc1c(CN2CCCCC2)c(O)n(CCCO)c(=O)c1C#N,52.1% (active)
6,Cn1cc(C(CC(=O)O)C(=O)O)c2ccccc21 (stereo unspecified),4.1%
7,NC(=O)C1(N2CCCCC2)CCN(Cc2ccc(F)cc2)CC1,1.7%
8,CC(C)(C)NC(=S)NCc1ccc2c(c1)OCO2,-10.4%
9,COc1ccc(C(C#N)N2CCC(c3ccccc3)=N2)cc1OC (stereo unspecified),-5.6%
10,CC(C)CCN1CCN(C2CCN(c3ccccc3)CC2)CC1CCO (stereo unspecified),7%
11,CC(=O)N/N=C/c1c(C)[nH]n(-c2ccccc2)c1=O,7.9%
12,Cc1ccc(N/N=C/c2c(C)c(C#N)c(=O)n(C)c2O)cc1C,23.3%
13,Cc1ccc2cccc(OCC(=O)N3CC(C)CC(C)C3)c2n1 (stereo unspecified),26.7%
14,Cc1cccc(N2CCN(S(=O)(=O)c3cccc4nonc34)CC2C)c1 (stereo unspecified),26.5%
15,CCCCn1nnnc1SCC(=O)c1ccc(C)c(C)c1,7.7%
16,Cc1occc1C(=O)NNC(=S)NCc1ccc(Cl)cc1,-4.2%
17,COc1cc(NC(=O)CSc2nc3ccccc3c(=O)n2C)ccc1NC(=O)c1ccco1,22.5%
18,O=C1C2C3C=CC(C4CC34)C2C(=O)N1/N=C/c1ccc(-c2ccc(Cl)cc2[N+](=O)[O-])o1 (stereo unspecified),7.4%
19,CCOC(=O)C1(CCc2ccccc2)CCN(Cc2ccc(OC)cc2)CC1,3.3%
20,Cc1ccc(OCC(O)CN2C(=O)NC(C)(C)C2=O)cc1 (stereo unspecified),5.5%
21,O=c1[nH]c2cc3c(cc2cc1CN(Cc1nnnn1CC1CCCO1)C1CCCCC1)OCO3 (stereo unspecified),5.5%
22,CCn1ncc(Br)c1C(=O)Nc1ccc2c(c1)OCCO2,0.3%
